Screening data from PubChem.
The list is not random: actives were taken first. Their share in the collection is about 7.1%.
ELG1 genotoxic: genotoxicity induction in ELG1-luciferase HEK293T cells; HEK293T ELG1-luciferase reporter, luminescence, 16 h; Potency, µM (top dose mostly 46 µM), for inactives: at the highest dose activity change, positive = activation, hits mostly activators; 330,000 tested, 1.3% active; note: % of control where 0% means no effect; nearly all actives have a fitted effect of over 60% in size
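Reporter readout depends on ELG1 protein level, which increases with genetic stress. After 16 hr compound exposure at 37 °C, luciferase activity was quantified using ONE-Glo.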
AT treatment: potential ataxia-telangiectasia treatment; F2112 A-T fibroblasts, KAP-1 phosphorylation AlphaLISA; neocarzinostatin DNA damage 30 min before lysis; Potency, µM (doses to about 57.5 µM), for inactives: top-dose activation, hits mostly activators; 320,000 tested, 0.19% active; AID 485349; note: % of control where 0% means no effect; nearly all actives have a fitted effect of over 45% in size
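ATM-like activity read as KAP-1 phosphorylation via AlphaLISA donor/acceptor antibody pairs after lysis and 6 hr at 25C. Cells were ATM-null patient fibroblasts (F2112, hTERT), dosed 60 min, then exposed to the DSB inducer NCS for 30 min.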
p53 reactivation: mutant p53 re-activation in reporter cells; Potency, µM (top dose mostly 92.2 µM), without a hit: at the highest dose activity change, positive = activation, most hits filed as activators; H1299 p53-A138V BP100-luciferase reporter, luminescence, 24 h; 320,000 tested, 0.063% active; note: % of control where 0% means no effect; nearly all actives have a fitted effect of over 45% in size
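p53-null H1299 cells stably carrying temperature-sensitive p53-A138V and a BP100-luciferase reporter were pinned with compounds (4-point, 1:5 series) and held 24 hrs at 37 deg C. Luminescence was read 10 min after detection reagent.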
MCF10A rereplic: induces DNA re-replication in MCF 10a normal breast cells. MCF 10A DNA re-replication, Hoechst nuclear intensity, 48 h. Potency, µM (series often up to 46.1 µM), for the others: at the highest dose activity, positive = re-replication, usual class: activators. 350,000 tested, 2.9% active. AID 624296; note: % of control where 0% means no effect; nearly all actives have a fitted effect of over 50% in size
ELG1 repair inh: blocks ELG1-dependent DNA repair in HEK293T cells; HEK293T ELG1-luciferase reporter, luminescence, 16 h; DNA damage induced by 5-fluorouridine; Potency, µM (top dose mostly 46.1 µM), for the others: at the top dose activity change, negative = inhibition, actives largely listed as inhibitors; 330,000 tested, 2.3% active; AID 504467; note: % is set by controls: 0 for no effect and ±100 for the full control effect; nearly all actives have a fitted effect of over 55% in size
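HEK293T cells expressing luciferase-tagged ELG1 (2,000/well) received 5-Fluorouridine plus compound or DMSO for 16 hr at 37 °C. Luciferase was read by ONE-Glo luminescence after 30 min at room temperature.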
SW480 rerep: DNA re-replication induction in SW480 cells. Potency, µM (highest dose often 46.1 µM), without a hit: top-dose re-replication activation, actives largely listed as activators. SW480 DNA re-replication, Hoechst DNA content imaging, 48 h. 340,000 tested, 1.8% active. AID 624297; note: % of control where 0% means no effect; nearly all actives have a fitted effect of over 55% in size
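Cells (250 per well) received 23 nL compound or DMSO by pin tool and were kept 48 hr at 37 C, 5% CO2. Nuclei were then stained with Hoechst for 40 min and scanned for DNA content.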
ELG1 FLuc counter: luciferase inhibition in cell-free luciferin readout for ELG1 hits | shares compounds with ELG1 repair inh | cell-free firefly luciferase luminescence counter-screen, ViewLux | Potency, µM (series often up to 46.1 µM), without a hit: top-dose activity change, negative = inhibition, most hits filed as inhibitors | 350 tested, 3% active | AID 624247; note: % is set by controls: 0 for no effect and ±100 for the full control effect
ELG1-Luc inh: confirmation of human ELG1-dependent DNA repair inhibitors; 670 tested, 68% active; shares compounds with ELG1 repair inh; AID 624248; HEK293T ELG1-luciferase levels, luminescence; cells co-treated with 5-fluorouridine; Potency, µM (highest dose often 46.1 µM), without a hit: top-dose activity change, negative = inhibition, actives largely listed as inhibitors; note: % is set by controls: 0 for no effect and ±100 for the full control effect; nearly all actives have a fitted effect of over 55% in size
ELG1-Luc MMS: inhibits ELG1-dependent repair under MMS stimulation in HEK293T cells; shares compounds with ELG1 repair inh; HEK293T luciferase-tagged ELG1 level, MMS stimulated; Potency, µM (top dose mostly 46.1 µM), inactives show at the top dose activity change, negative = inhibition, most hits filed as inhibitors; 670 tested, 53% active; AID 624249; note: % is set by controls: 0 for no effect and ±100 for the full control effect; nearly all actives have a fitted effect of over 60% in size
ELG1 5FU viab: confirmation of ELG1 repair inhibitors: viability with 5FU | shares compounds with ELG1 repair inh | cell viability with 5-FU, ELG1-dependent repair | Potency, µM (top dose mostly 46.1 µM), for the others: top-dose activity change, negative = viability loss, most hits filed as cytotoxic | 670 tested, under 10 active | AID 624250;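 note: ELG1-luc HEK293T cells cotreated with 5-fluorouridine at 10 µM final; viability measured 16 h after compound addition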
ELG1 MMS cell: confirmation of ELG1 repair inhibitors: viability with MMS; shares compounds with ELG1 repair inh; Cell viability with MMS, ELG1-dependent DNA repair; Potency, µM (top dose mostly 46.1 µM), for the others: at the top dose activity change, negative = viability loss, most hits filed as cytotoxic; 670 tested, 33% active; AID 624251;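 note: ELG1-luc HEK293T cells co-treated with 10 µM MMS; viability read 16 h after compound addition; % is set by controls: 0 for no effect and ±100 for the full control effect; nearly all actives have a fitted effect of over 60% in size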
Cell viab unstim: counter-screen for ELG1 repair inhibitors: unstimulated cell viability. shares compounds with ELG1 repair inh. cell viability counter-screen, unstimulated, luminescence. Potency, µM (doses to about 45.9 µM), for the others: at the top dose activity change, negative = loss of viability, most hits filed as cytotoxic. 900 tested, 8% active;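 note: compound exposure lasted 16 hours before reading; % is set by controls: 0 for no effect and ±100 for the full control effect; nearly all actives have a fitted effect of over 55% in size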
FLuc biochem: counter-screen for ELG1 repair inhibitors: firefly luciferase inhibition | shares compounds with ELG1 repair inh | purified firefly luciferase, luminescence counter-screen | Potency, µM (series often up to 57.5 µM), without a hit: at the top dose activity, negative = inhibition, most hits filed as inhibitors | 350 tested, 10% active | AID 624253; note: % is set by controls: 0 for no effect and ±100 for the full control effect
An asterisk follows results filed as active; u = inconclusive; x = no result given; [ ] = another dose, or the depositor's remark. Calls come from the whole dose curve; as a rule, active = well fitted curve in the direction sought with a large enough effect; inconclusive = small, poorly fitted or top-dose-only effect, or another doubt; inactive = no such curve, though single readings can be large; an effect the other way counts as inactive or inconclusive. Potency is the fitted concentration of half-maximal effect.

SMILES	ELG1 genotoxic	AT treatment	p53 reactivation	MCF10A rereplic	ELG1 repair inh	SW480 rerep	ELG1-Luc inh	ELG1-Luc MMS	ELG1 5FU viab	ELG1 MMS cell	Cell viab unstim	others
CN(C(=O)c1cccc(NC(=O)Cc2ccc(NC(=O)C3CCCN(S(=O)(=O)c4cccc([N+](=O)[O-])c4)C3)cc2)c1)C1CCCC1 (stereo not given)	x	x	x	10%	x	12%	x	x	x	x	x
CSCCC(NC(=O)c1ccccc1Cl)C(=O)NNC(=O)c1ccncc1 (stereo not given)	2%	-1%	9%	-4%	-1%	-52%	x	x	x	x	x
CCOC(=O)c1[nH]c2ccc(C)cc2c1NC(=O)CN1CCCCC1	-8%	0%	-17%	17%	u	3%	x	x	x	x	x
N/C(=N\S(=O)(=O)c1cccs1)c1ccccc1	-2%	-3%	0%	-1%	-1%	-2%	x	x	x	x	x
COc1cccc(CNc2ncnc3ccc(-c4c(C)noc4C)cc23)c1	u	5%	-8%	u	24%	-22%	x	x	x	x	x
Cn1nc(CC(=O)Nc2ccc3c(c2)CCC3)c2ccccc2c1=O	-7%	-1%	2%	2%	0.52µM*	-6%	u	0.71µM*	-8%	0.89µM*	u	ELG1 FLuc counter=-8%;FLuc biochem=-14%
COc1ccc(-n2c(C)c(C(C)=O)c3cc(OC(C)=O)ccc32)cc1	-11%	-3%	5%	1%	0.82µM*	-13%	0.63µM*	u	15%	9%	-8%	ELG1 FLuc counter=-18%;FLuc biochem=-2%
CCOC(=O)C1=CNS(=O)(=O)NC1c1ccc2ccccc2c1 (stereo not given)	2%	3%	0%	8%	28%	0%	x	x	x	x	x
COCc1ccc(-c2c(-c3cc(OC)cc(OC)c3)oc(=O)c3cc(OC)c(OC)cc23)cc1	0%	-4%	24%	2%	0.58µM*	-10%[9.22 µM]	5µM*	4%	u	-2%	u	ELG1 FLuc counter=32%;FLuc biochem=u
CCCCSc1nnc(-c2c[nH]c3ccccc23)n1C	u	1%	u	4%	u	2%	x	x	x	x	x
CO/N=C(/C(=O)N[C@@H]1C(=O)N2C(C(=O)O)=C(CSC(=O)c3ccco3)CSC12)c1csc(N)n1 (stereo not given in full)	x	x	x	5%	x	0%	x	x	x	x	x
